The results in this text go back to PubChem BioAssay (Tox21).

“And” between values parts separate entries of the source, which are not always exact repeats. Equal entries are not always repeated. Inconclusive results are not listed. Some structures have more than one record in an assay (separate samples or runs), and their calls can disagree. The source made the active and inactive calls. Unless noted, calls follow the shape of the dose curve; as a rule, active = well fitted curve in the direction sought with a large enough effect in the repeat runs; inconclusive = weak or mixed curves; inactive = no such curve, though single readings can be large; an effect the other way counts as inactive or inconclusive.

In test [1] the target is Retinoic acid receptor RXR-alpha (Homo sapiens) (UniProt P19793). As to the kind of experiment: qHTS assay to identify small molecule agonists of the RXR signaling pathway (AID 1159527; calls by dose curve; also: nearly all actives have a fitted effect of over 35% in size). In outline: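 GeneBLAzer RXR-alpha-UAS-bla HEK 293T cells in 2% charcoal-stripped FBS medium were exposed to compounds for 16 hr at 37 C in agonist mode. Beta-lactamase reporter read as 460/530 nm FRET ratio after 2 hr substrate loading.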
In general terms: In qHTS, concentration-response curves come from the screen itself.

Test [2] in a line: qHTS assay to identify small molecule agonists of the RXR signaling pathway - cell viability counter screen (AID 1159529). Also: series mostly up to about 77 µM; nearly all actives have a fitted effect of over 50% in size. In outline:
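RXR-alpha-UAS-bla HEK 293T cells in medium with 2% charcoal-stripped FBS were pre-incubated 5 hr, then compound-treated 16 hr at 37 C. Viability was read by CellTiter-Glo luminescence in the same wells as the beta-lactamase assay, with tetraoctyl ammonium bromide as positive control.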

Test [3] is described as follows: qHTS assay to identify small molecule antagonists of the retinoid acid receptor (RAR) signaling pathway - cell viability counter screen (AID 1159551). Also: nearly all actives have a fitted effect of over 35% in size. In outline: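 C3RL4 cells were seeded overnight at 37 C, then treated with compounds plus 1 uM (final) retinol for 6 h at 37 C. Viability was read as ATP by CellTiter-Glo luminescence after 30 min at room temperature.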

A short description of test [4]: qHTS assay to identify small molecule antagonists of the retinoic acid receptor (RAR) signaling pathway (AID 1159552; also: nearly all actives have a fitted effect of over 50% in size). In outline: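 Retinol signaling pathway inhibitors screened in C3RL4 RARE-luciferase reporter cells seeded overnight at 37 C, then compounds added with 1 uM (final) retinol as pathway substrate. After 6 hr at 37 C, luciferase luminescence read after 30 min at room temperature.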

Test [5] can be described thus: qHTS assay to identify small molecule agonists of the retinoic acid receptor (RAR) signaling pathway (AID 1159553). In outline:
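C3RL4 cells carrying a RARE luciferase reporter were plated overnight at 37 C, then exposed to compounds in DMSO for 6 hr at 37 C and 5% CO2. Luminescence was read 30 min after luciferase reagent addition at room temperature.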

Test [6] can be described thus: qHTS assay to identify small molecule antagonists of the estrogen related receptor (ERR) signaling pathway from Tox21 library - cell viability counter screen (AID 1224834). Also: nearly all actives have a fitted effect of over 30% in size. Also: potency is read from the fitted curve at half-maximal effect. In outline: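 ERR reporter cells were plated 6 h before compound addition, then exposed to test compounds in DMSO for 17.5 h at 37 C. Viability was read as CellTiter-Fluor fluorescence after a 30-minute incubation at 37 C.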

The nature of test [7]: qHTS assay to identify small molecule agonists of the constitutive androstane receptor (CAR) signaling pathway - cell viability counter screen (AID 1224836). Also: series mostly up to about 92 µM; nearly all actives have a fitted effect of over 45% in size. The gist of the method: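 HepG2 cells stably carrying hCAR and a CYP2B6-2.2kb reporter; 15-concentration compounds plus PK11195 (final 0.75 uM), 23 hr at 37 C/5% CO2. Viability read by CellTiter-Fluor fluorescence.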

Test [8] is described as follows: qHTS assay to identify small molecule antagonists of the constitutive androstane receptor (CAR) signaling pathway - cell viability counter screen (AID 1224837). Also: series mostly up to about 92 µM; nearly all actives have a fitted effect of over 45% in size. The gist of the method: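 HepG2 cells stably expressing hCAR and a CYP2B6-2.2kb reporter were plated and pre-incubated 4 hr at 37 C/5% CO2, then given compounds at 15 concentrations plus 50 nM CITCO (final). After 23 hr, viability was read by CellTiter-Fluor fluorescence.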

Test [9] has as its target Nuclear receptor subfamily 1 group I member 3 (Homo sapiens) (UniProt Q14994). In words: qHTS assay to identify small molecule antagonists of the constitutive androstane receptor (CAR) signaling pathway (AID 1224838). Also: nearly all actives have a fitted effect of over 40% in size. In outline: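 HepG2 cells stably co-transfected with hCAR and a CYP2B6-2.2kb luciferase reporter were seeded 4 h before compound addition at 15 concentrations. Cells were stimulated with 50 nM CITCO (final) for 24 h at 37 C; luciferase luminescence was then read.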

Test [10] has the same target. In words: qHTS assay to identify small molecule agonists of the constitutive androstane receptor (CAR) signaling pathway (AID 1224839). Also: series mostly up to about 92 µM; nearly all actives have a fitted effect of over 15% in size. The gist of the method:
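HepG2 cells stably co-transfected with hCAR and a CYP2B6-2.2kb luciferase reporter; compounds at 15 concentrations with 0.75 uM PK11195 present. After 24 hr at 37 C, luciferase read by ONE-Glo luminescence.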

The nature of test [11]: qHTS assay to identify small molecule antagonists of the estrogen related receptor signaling pathway with the pleiotropic PPARgamma coactivator (PGC) from Tox21 10K library - cell viability counter screen (AID 1224840; active = well fitted cell-killing curve with a large enough effect in the repeat runs, not every such curve was filed as active; also: nearly all actives have a fitted effect of over 40% in size). The gist of the method: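 PGC/ERR cells were seeded at 2,000 cells/well and left 6 hours at 37 C/5% CO2 before pin-tool addition of compounds in DMSO. After 17.5 hours at 37 C, CellTiter-Fluor was added and fluorescence read 30 minutes later.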

Test [12] concerns the target Luciferin 4-monooxygenase (Photinus pyralis) (UniProt P08659). As to the kind of experiment: qHTS assay to identify small molecule inhibitors of firefly luciferase (AID 1224835). Also: nearly all actives have a fitted effect of over 25% in size. Also: potency is read from the fitted curve at half-maximal effect. In outline:
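Biochemical qHTS: compounds run as interplate titrations against purified firefly enzyme, with D-luciferin and ATP each at its KM concentration. Light output recorded by CCD imaging.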

Test [13] in a line: qHTS assay to identify small molecule agonists of the estrogen related receptor signaling pathway with the pleiotropic PPARgamma coactivator (PGC) from Tox21 10K library (AID 1224842). Also: nearly all actives have a fitted effect of over 15% in size. In outline:
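PGC/ERR reporter cell line, 2,000 cells per well, incubated 6 h at 37 C before 23 nL compound in DMSO was added. After 18 h at 37 C, One-Glo luminescence read following 30 min at room temperature.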

For test [14], the target named is Thyrotropin receptor (Homo sapiens) (UniProt P16473). In words: qHTS assay to identify small molecule agonists of the thyroid stimulating hormone receptor (TSHR) signaling pathway (AID 1224843; calls by dose curve; also: nearly all actives have a fitted effect of over 45% in size). The gist of the method:
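Steps: seed 800 TSHR-HEK293 cells per well; add test compound and hold 30 min at ambient temperature; dispense cAMP-d2 then anti-cAMP cryptate; incubate 1 h at ambient; measure fluorescence intensity.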

Retinoic acid receptor RXR-alpha (Homo sapiens), sequence (P19793 whole entry, looked up): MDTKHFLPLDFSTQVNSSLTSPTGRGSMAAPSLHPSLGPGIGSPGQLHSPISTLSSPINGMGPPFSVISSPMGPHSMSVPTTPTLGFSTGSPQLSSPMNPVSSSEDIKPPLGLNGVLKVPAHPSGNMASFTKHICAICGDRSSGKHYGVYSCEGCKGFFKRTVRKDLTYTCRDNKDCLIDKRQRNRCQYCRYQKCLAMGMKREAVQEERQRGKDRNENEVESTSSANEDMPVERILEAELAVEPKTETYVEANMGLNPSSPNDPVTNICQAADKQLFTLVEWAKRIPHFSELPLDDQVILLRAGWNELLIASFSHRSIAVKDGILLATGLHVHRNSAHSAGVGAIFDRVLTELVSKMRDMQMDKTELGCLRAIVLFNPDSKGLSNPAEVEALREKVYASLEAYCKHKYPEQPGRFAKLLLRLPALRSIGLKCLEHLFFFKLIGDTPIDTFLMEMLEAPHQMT
Luciferin 4-monooxygenase (Photinus pyralis), sequence (P08659 whole entry, looked up): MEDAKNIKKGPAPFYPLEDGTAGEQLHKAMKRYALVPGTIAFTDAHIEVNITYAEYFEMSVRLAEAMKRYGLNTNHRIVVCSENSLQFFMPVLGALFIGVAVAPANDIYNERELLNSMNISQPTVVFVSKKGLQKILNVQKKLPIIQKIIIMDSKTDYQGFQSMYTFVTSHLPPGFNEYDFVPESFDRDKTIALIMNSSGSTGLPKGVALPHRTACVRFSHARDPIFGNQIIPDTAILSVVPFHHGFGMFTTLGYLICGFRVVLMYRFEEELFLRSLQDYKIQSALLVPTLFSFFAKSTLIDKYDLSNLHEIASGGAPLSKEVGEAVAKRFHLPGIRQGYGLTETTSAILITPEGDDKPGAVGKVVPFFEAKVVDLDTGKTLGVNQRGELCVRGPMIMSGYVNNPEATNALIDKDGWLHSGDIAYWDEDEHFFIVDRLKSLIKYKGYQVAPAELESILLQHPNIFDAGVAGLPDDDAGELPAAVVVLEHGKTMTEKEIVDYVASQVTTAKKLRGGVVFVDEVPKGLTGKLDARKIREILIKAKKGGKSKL
Nuclear receptor subfamily 1 group I member 3 (Homo sapiens), sequence (Q14994 whole entry, looked up): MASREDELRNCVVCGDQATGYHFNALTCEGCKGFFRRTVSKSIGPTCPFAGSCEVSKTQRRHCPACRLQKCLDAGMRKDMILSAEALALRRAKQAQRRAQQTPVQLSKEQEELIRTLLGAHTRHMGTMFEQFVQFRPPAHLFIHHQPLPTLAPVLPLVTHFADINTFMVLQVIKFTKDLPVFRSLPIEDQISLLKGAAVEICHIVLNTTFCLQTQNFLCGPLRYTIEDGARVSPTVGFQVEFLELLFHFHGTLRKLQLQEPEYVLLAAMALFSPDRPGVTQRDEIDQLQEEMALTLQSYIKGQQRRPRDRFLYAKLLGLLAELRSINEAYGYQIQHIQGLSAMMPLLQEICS
Thyrotropin receptor (Homo sapiens), sequence (P16473 whole entry, looked up): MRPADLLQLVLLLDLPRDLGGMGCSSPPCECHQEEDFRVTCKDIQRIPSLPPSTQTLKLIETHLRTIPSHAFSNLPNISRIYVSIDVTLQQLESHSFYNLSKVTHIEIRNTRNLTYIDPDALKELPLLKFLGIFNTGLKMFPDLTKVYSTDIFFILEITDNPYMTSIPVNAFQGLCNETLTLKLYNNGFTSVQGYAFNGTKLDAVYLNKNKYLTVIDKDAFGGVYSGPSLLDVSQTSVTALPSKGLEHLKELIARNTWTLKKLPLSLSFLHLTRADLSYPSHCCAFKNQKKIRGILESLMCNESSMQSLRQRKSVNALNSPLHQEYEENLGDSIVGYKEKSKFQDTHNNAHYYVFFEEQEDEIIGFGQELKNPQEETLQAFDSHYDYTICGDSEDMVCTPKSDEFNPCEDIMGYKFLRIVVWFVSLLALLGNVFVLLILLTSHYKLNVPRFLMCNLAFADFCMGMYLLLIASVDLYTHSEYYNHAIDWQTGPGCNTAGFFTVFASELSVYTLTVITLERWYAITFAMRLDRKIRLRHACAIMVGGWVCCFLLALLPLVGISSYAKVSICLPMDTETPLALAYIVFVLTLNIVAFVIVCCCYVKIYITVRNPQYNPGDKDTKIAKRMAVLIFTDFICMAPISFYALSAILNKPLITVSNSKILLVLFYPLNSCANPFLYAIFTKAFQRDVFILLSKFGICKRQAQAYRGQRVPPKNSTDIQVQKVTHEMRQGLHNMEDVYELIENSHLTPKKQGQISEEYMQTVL

For the compound `Oc1ccc(Cl)cc1`, the Potency result in [1], in [4], in test [5], in test [6], in [7] and in test [8] was “inactive” throughout. Further, the Potency entry in [9], in test [10] and in [11] was “inactive” in each case. Further, the compound was called inactive in test [2] and in test [3].

As for `COP(=S)(OC)SCN1C(=O)c2ccccc2C1=O`, the Potency result in test [1], in test [6], in test [7], in test [8] and in test [11] was “inactive” each time. Besides, the compound was called inactive in [2] and in test [3]. Besides, the Potency in test [12] was 71.5 µM (active) and 63.3 µM (active) and inactive.

As to `C=CC(=O)OCC(CC)CCCC` (stereo not drawn), the Potency entry in test [1], in test [4], in test [5], in [6], in test [7] and in test [8] was “inactive” throughout. The Potency entry in test [9], in test [10], in test [11] and in [13] was “inactive” throughout. Also, the result in test [2] and in test [3] was inactive.

Consider `c1ccc2c(c1)CCCC2`, for which the Potency result in [1], in test [6], in [12], in test [7], in test [8] and in test [9] was “inactive” throughout. Also, the Potency entry in [10], in [11] and in [14] was “inactive” in each case. The outcome in test [2] and in test [3] was inactive.

As to `CC12CC1(C)C(=O)N(c1cc(Cl)cc(Cl)c1)C2=O` (stereo not drawn), the Potency result in test [1], in test [6], in test [12], in test [7], in test [8] and in [9] was “inactive” in each case. The Potency result in test [10] and in test [11] was “inactive” each time. In addition, the compound was called inactive in test [2] and in test [3].

In the case of `O=[N+]([O-])c1cc([As](=O)(O)O)ccc1O`, the Potency entry in test [1], in test [4], in [5], in [12], in test [7] and in [8] was “inactive” in each case. In addition, the Potency result in [11], in test [13] and in [14] was “inactive” in each case. Moreover, the outcome in test [2] and in [3] was inactive. Also, the Potency in [6] was 60.7 µM (active).

As for `CCNc1nc(Cl)nc(NC(C)C)n1`, the Potency result in test [1], in test [6], in test [12], in [7], in test [8] and in test [11] was “inactive” in each case. Besides, the Potency result in [13] was “inactive”. For the same compound, the compound was classed as inactive in test [2] and in test [3].
